Molecules are shown by their SMILES. Several values for one entry are separate records, joined by “and”; a condition that tells them apart may be missing. Equal entries are not always repeated. About 1,000 (0.32%) of roughly 310,000 compounds were called active. The rule behind the calls is not given here. The list is a sample of the results. Entries with a potency or affinity are not part of this list.

What is called inhibition is the relative decrease from the control value, in per cent.

This test in a line: PhoP regulon inhibitors, Salmonella typhi PhoP promoter GFP reporter, confirmatory (AID 1850).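 Note: 0% = induced wells with vehicle and 100% = uninduced wells.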 Conditions: fluorescence, 4 h, at 50 µM, stronger effect = higher value.
In the case of `Cc1c(C(=O)N2CCOCC2)sc2ncn(CC(=O)N3CCC(C)CC3)c(=O)c12`, the inhibition was 0.7% (inactive). For `Clc1ccc(COC(Cn2ccnc2)c2ccc(Cl)cc2Cl)c(Cl)c1` (centres undefined) the value was -1.14% (inactive) and 1.85% (inactive). Take `Clc1ccc(COC(Cn2ccnc2)c2ccc(Cl)cc2Cl)cc1` (centres undefined): the inhibition is -0.54% (inactive). Regarding `Cn1ccsc1=NC(=O)c1ccc(S(=O)(=O)C(F)F)cc1`, the inhibition is 2.31% (inactive). For `CCOc1ccccc1-c1nc(-c2ccc(NC(=O)Cc3ccccc3OC)cc2)no1`, the inhibition was 1.73% (inactive) and -10.4% (inactive). For the compound `C[n+]1ccn(CC(=O)c2ccc(Cl)cc2)c1`, the inhibition was -7.58% (inactive).

`O=C(Cn1c[n+](CC(=O)c2ccc([N+](=O)[O-])cc2)cn1)c1ccc([N+](=O)[O-])cc1`: the inhibition was 7.72% (inactive) and 18.6% (inactive). In the case of `O=C(Cn1cc[n+](CC(=O)c2ccccc2)c1)c1ccccc1`, the inhibition was 18.8% (inactive). Regarding `O=C(C[n+]1ccn(-c2ccccc2)c1)c1ccc([N+](=O)[O-])cc1`, the inhibition was 4.4% (inactive). Take `O=c1c(/C=N\NS(=O)(=O)c2ccccc2)coc2ccc(Cl)cc12`: the inhibition is -7.39% (inactive).

In the case of `C/C(=C\c1ccccc1)CN1CCN(C(C)C)C(CCO)C1` (centres undefined), the inhibition is -0.3% (inactive). For `CC1=CC(c2ccccc2)n2ncnc2N1` (centres undefined) the value was 3.87% (inactive). `COC/C=C/C1=CC2=CC(=O)C(C)(OC(=O)c3cnc4ccccc4n3)C(=O)C2=CN1CCc1ccccn1` (centres undefined): the inhibition is 0.66% (inactive). Take `CC(C)c1ccccc1OCC(O)CN(CC(O)COc1cccc2ccccc12)C(C)C` (centres undefined): the inhibition was -6.27% (inactive).

As to `CCN(CCNCC(O)COCc1ccc(Cl)cc1)c1cccc(C)c1` (centres undefined), the inhibition was -1.24% (inactive). For `Cc1c(Cl)cccc1NC(CC(=O)c1ccccc1)C(=O)OCC(=O)c1cccs1` (centres undefined) the value was -2.54% (inactive).

Consider `Cc1cccc(NC(=O)Nc2ccc(S(N)(=O)=O)cc2)c1`, for which the inhibition was -0.31% (inactive). Next, `Cc1ccc(S(=O)(=O)NNC2=NS(=O)(=O)c3ccccc32)c(C)c1`: 0.74% (inactive). Next, `CC(=O)Nc1ccc(S(=O)(=O)NNC(=O)COc2cccc(C)c2)cc1`: 9.44% (inactive).

For the compound `Cc1ccc(S(=O)(=O)NNC(=O)C(=O)NNS(=O)(=O)c2ccc(C)cc2)cc1`, the inhibition is -7.52% (inactive). Consider `Cc1ccc(S(=O)(=O)NNc2ccccc2)cc1`, for which the inhibition was 32.1% (inactive). With `Cc1ccc(S(=O)(=O)NNC(=O)Nc2cccc(F)c2)c(C)c1`, the inhibition was -7.92% (inactive). Next, `CCOC(=O)N1CCN(Cc2nc3cc(NC(=O)c4cccs4)ccc3n2C)CC1`: -16.8% (inactive); `COc1cc(CNn2cn[nH]c2=S)ccc1OCC(=O)NC(C)(C)C`: -5.11% (inactive).

With `CC(=O)N1CN2CN(C(C)=O)CC(C(=O)c3ccc([N+](=O)[O-])cc3)(C2)C1`, the inhibition was 5.88% (inactive). For `CCOC(=O)c1ccccc1NC(=O)CSc1nc2ccccc2n1CC(=O)N1CCCC1` the value was -7.2% (inactive); for `CN(C)c1ccc(/C=C/c2nc3ccccc3s2)cc1`, -9.15% (inactive). Take `Cc1nc2ccc(C(=O)Nc3ccc(N(C)C)cc3)cc2s1`: the inhibition is -5.67% (inactive). For the compound `CC(C)CNC(=O)C(=O)NCCCN1CCOCC1`, the inhibition is 3.18% (inactive). On to `CCOc1ccc(N2C(=O)CC(NCCc3c[nH]c4ccccc34)C2=O)cc1` (centres undefined), for which the inhibition is 6.97% (inactive). In the case of `CCOc1ccc(NC(=O)CSc2nc3ccccc3nc2N2CC(C)OC(C)C2)cc1` (centres undefined), the inhibition is -3.96% (inactive). Consider `COc1ccc(CNC(=O)C2CCN(S(=O)(=O)c3ccc4c(c3)CC(C)N4C(C)=O)CC2)cc1` (centres undefined), for which the inhibition was 1.71% (inactive). In the case of `Cc1ccc2nc(N(CCCN(C)C)C(=O)CCc3ccccc3)sc2c1`, the inhibition is -4.72% (inactive). Take `CN(C)CCCN(C(=O)CCc1ccccc1)c1nc2ccc(F)cc2s1`: the inhibition was 1.04% (inactive). In the case of `COc1cccc2sc(N(CCCN(C)C)C(=O)COc3ccc(Cl)cc3)nc12`, the inhibition is -1.1% (inactive).

For the compound `CN(C)CCCN(C(=O)COc1ccc(Cl)cc1)c1nc2c(F)cccc2s1`, the inhibition is 8.92% (inactive). Take `CN(C)CCCN(C(=O)CCc1ccccc1)c1nc2ccc(Cl)cc2s1`: the inhibition is 0.73% (inactive). In the case of `CN(C)CCCN(C(=O)COc1ccc(Cl)cc1)c1nc2ccc(F)cc2s1`, the inhibition is 14% (inactive).

Regarding `Cc1ccc2nc(N(CCCN(C)C)C(=O)COc3ccc(Cl)cc3)sc2c1`, the inhibition is 6.88% (inactive).

On to `CN(C)CCCN(C(=O)COc1ccccc1)c1nc2ccc(F)cc2s1`, for which the inhibition was -2.75% (inactive). Turning to `CCOc1ccc(Oc2cc(N)cc([N+](=O)[O-])c2)cc1`, the inhibition was -14.2% (inactive).

As for `O=C(c1ccc(F)cc1F)N1CCN(c2n[nH]c(=O)[nH]c2=O)CC1`, the inhibition was -2.71% (inactive).

In the case of `COC(=O)c1nnn(CC(=O)NC(=O)Nc2c(C)cccc2C)c1C(=O)OC`, the inhibition is -3.97% (inactive). Turning to `CCN(CC(=O)NCCc1ccc(Cl)cc1)Cc1nc2ccccc2c(=O)[nH]1`, the inhibition was -9.11% (inactive). Turning to `Cc1ccc(NC(=O)CN2C(=O)S/C(=C\c3ccc(OCC(=O)O)c(Br)c3)C2=O)cc1`, the inhibition was -6.05% (inactive). Consider `CC1(C)OC(=O)C(=CNc2ncccn2)C(=O)O1`, for which the inhibition is -4.83% (inactive). Take `CCSc1nnc(NC(=O)CSc2ncccn2)s1`: the inhibition is -1.89% (inactive). Turning to `Cc1ccc(N2CC(NC(=O)C3CC3)CC2=O)cc1` (centres undefined), the inhibition is 9.02% (inactive). On to `Cn1c(N)c(C(=O)COC(=O)CN2C(=O)c3ccccc3C2=O)c(=O)n(C)c1=O`, for which the inhibition was -5.68% (inactive). With `CCN1CCN(CCCNC(=O)CCCn2nc(C)c3sc4ccccc4c3c2=O)CC1`, the inhibition is 0.59% (inactive). Regarding `Cc1cc(Br)ccc1OCCNCc1ccccc1`, the inhibition is 11.4% (inactive). Take `CCN(CC)CCOCCOc1ccc(Cl)c2ccccc12`: the inhibition was 1.79% (inactive). For `Brc1ccccc1OCCNCc1ccccc1` the value was 11.4% (inactive). Next, `Cc1ccc(OCCOCCN(C)C)c(Cl)c1`: 2.62% (inactive); `CCOc1ccccc1OCCCNCc1ccccc1`: -6.34% (inactive); `COCCNCCCOc1ccc(Br)cc1Cl`: 5.48% (inactive). On to `Clc1ccc(Cl)c(OCCCCNCc2ccccc2)c1`, for which the inhibition was 13.1% (inactive). In the case of `COCCCNCCCOc1ccc(Cl)cc1Br`, the inhibition is 4.69% (inactive). For `O=C(O)C1C2C=CC(C2)C1C(=O)NCCCN1CCCC1=O` (centres undefined) the value was -1.57% (inactive).

The values above are taken from PubChem BioAssay AID1850 (Southern Research Specialized Biocontainment Screening …, 2009).
